The list is not random: actives were taken first. Their share in the collection is about 0.65%.
AMA1 RON2 block – disrupts binding of P. falciparum AMA1 to RON2; AlphaScreen AMA1-biotinylated RON2 peptide binding; Potency, µM (titrated, usually from 58.2 µM), for inactives: top-dose activity change, negative = inhibition, usual class: inhibitors; 0.2% of 360,000 active; AID 720542; active means well fitted inhibition curve with a large enough effect; inconclusive means small, poorly fitted or top-dose-only effect; inactive means no such curve, though single readings can be large or run the other way;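 further: potency means the concentration at half of the fitted maximal effect; 0% = vehicle wells and -100% = peptide control; nearly all actives have a fitted effect of over 45% in size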
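AMA1 (3D7) with his tag at 25 nM final met compounds first, then biotinylated RON2 peptide at 25 nM; detection used donor plus acceptor beads, 10 µg/mL apiece, read by AlphaScreen after 30 min at room temperature.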
NS1 inh – inhibitors of influenza NS1 protein function; Potency, µM (doses to about 46.1 µM), for the others: top-dose activity, positive = more growth; 0.4% of 270,000 active; AID 2326; further: potency means the concentration at half of the fitted maximal effect; actives are rising curves; nearly all actives have a fitted effect of over 50% in size
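Recovery from NS1-induced slow growth read by OD600 in budding yeast switched to galactose assay medium (pH 6.0, -URA) at 1:100 dilution. Compound 23 nl per well; the matching strain lacking NS1 serves as control.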
SARS PLP yeast – inhibitors of SARS-CoV papain-like protease in yeast; S. cerevisiae expressing SARS-CoV PLpro, growth rescue; Potency, µM (top dose mostly 32.9 µM), inactives show at the top dose activity, positive = growth rescue, actives largely listed as activators; 0.19% of 330,000 active; AID 485353; further: potency means the concentration at half of the fitted maximal effect; 0% is about no effect; nearly all actives have a fitted effect of over 55% in size
Flu NS1 inh – validation of influenza NS1 protein function inhibitors; shares compounds with NS1 inh; influenza NS1 function cell assay, 15-point titration; activity change, negative = inhibition, % at 32.9 µM; 1,400 tested, under 10 active; AID 492980; further: 0% is about no effect
* hit, by the source's call; ? = inconclusive; nt = no result given; [ ] = remark or other dose. Unless noted, the call rests on the fitted dose curve.

SMILES | AMA1 RON2 block | NS1 inh | SARS PLP yeast | Flu NS1 inh
COC(=O)c1cnc(Nc2nc(C(N)Cc3ccccc3)cs2)nc1C(F)(F)F (configuration not stated) | 70% | nt | nt | nt
CC1(C(=O)NCc2ccc3c(c2)OCO3)CCN1C(=O)CCc1ccc(Cl)cc1Cl (configuration not stated) | -8% | nt | nt | nt
CCOc1ccc2c(c1)C(c1ccccc1)=NNC(c1ccccc1)=N2 | -24% | 11µM* | -26% | -13
CSC1=NCCN1C(=O)c1ccc2c(c1)OCO2 | -9% | ? | ? | 0
COc1ccc(N(C)S(=O)(=O)c2cccc(C(=O)N3CCN(S(=O)(=O)c4ccc(C)cc4)CC3)c2)cc1 | -16% | 11µM* | 4% | 4
Cc1sc(NC(=O)Cc2ccc3c(c2)OCO3)nc1-c1ccc2c(c1)CCN2C(=O)c1cccc(F)c1 | ? | ? | 14% | nt
CC1(C)CCC(NC(=O)[C@@H](N)CCC(=O)O)CC1 | nt | 0% | nt | nt
O=c1oc2ccccc2c2oc3cc(O)c(O)cc3c12 | -22% | 14% | -1% | nt
COc1ccc2c(c1OC)C(=O)OC2n1c(O)c(N=NC(C)=O)c2ccccc21 (configuration not stated) | 32% | 4% | 0% | nt
CSc1ncnc2c1ncn2CC(=O)[C@H]1CC[C@H]2[C@H]3CCC4=CC(=O)CC[C@@]4(C)[C@@H]3CC[C@@]12C | nt | 5% | nt | nt
COc1ccc(CNCCC(c2ccc(OC)cc2)c2ccccc2OC)cc1 (configuration not stated) | 5% | 1% | -2% | nt
CCCCNC(=O)CS(=O)Cc1nc(-c2cccs2)oc1C (configuration not stated) | 24% | 11µM* | 3% | 5
O=C(CSc1nnc(-c2ccccn2)n1Cc1ccco1)c1ccccc1 | 12% | -20% | -2% | nt
O=C(C[n+]1cc(-c2ccccc2)n2c1CCC2)Nc1nc(-c2ccccc2)cs1 | -4% | 2% | 18% | nt
Cc1ccc(S(=O)(=O)N2CCCC2)s1 | 1% | 6% | -3% | nt
Cc1nc(Nc2nc(CSc3ccc(Cl)cc3)cc(=O)[nH]2)nc2ccccc12 | -1% | 13% | -16% | nt
Cc1cc(C)c(OCCN2C(=O)NC(C)(C)C2=O)c(Cl)c1 | 12% | ? | -2% | -32
COc1ccc(OC)c(CN2CCN(C(=O)c3cc4ccccc4cc3O)CC2)c1 | ? | 1% | 5% | nt
COc1cccc(CNC(=O)COC(=O)c2ccc(-c3ccc(O)cc3)cc2)c1 | -8% | nt | nt | nt
CC(C)c1nnc(NC(=O)CCC(=O)NCc2ccc(F)cc2)s1 | 14% | 6% | 0% | nt
O=C1CCC/C(=N/NC(=O)c2ccc(CN3c4cccc5cccc(c45)S3(=O)=O)cc2)C1 | 57% | 14µM* | 21% | 11
Cc1cc(C)cc(N(C(=O)CNS(=O)(=O)c2ccccc2)C(C(=O)NCc2ccccc2)c2ccc(C)o2)c1 (configuration not stated) | -28% | 10µM* | 12% | -1
O=C1c2ccccc2C(=O)N1c1nc2nccc(-c3ccccc3)n2n1 | 25% | ? | 1% | 8
S=C(NN=Cc1ccc2c(c1)OCO2)NN=Cc1ccc2c(c1)OCO2 | 35% | nt | nt | nt
Cc1ccc(CSc2nnc(-c3ccccc3N)c(=O)[nH]2)cc1 | 14% | 11µM* | -23% | -35
SMILES | AMA1 RON2 block | NS1 inh | SARS PLP yeast | Flu NS1 inh
CCOC(=O)CN1CC23C=CC(O2)C(C(=O)Nc2ccc(OC)cc2OC)C3C1=O (configuration not stated) | 2% | 3.2µM* | 7% | -2
COc1ccc(NC(=O)Nc2cccs2)cc1OC | -1% | ? | 0% | 18
CCOc1cccc(N2C(=O)/C(=C/c3ccco3)C(=O)NC2=S)c1 | ? | ? | -3% | nt
Cc1cccc(OCC(=O)Nc2ccc(C(=O)Nc3ccccc3C(=O)O)cc2)c1C | -6% | 10% | 13% | nt
CC(C)NC1(C(N)=O)CCN(Cc2ccccc2)CC1 | -3% | 17% | nt | nt
COc1cccc(NS(=O)(=O)c2ccc3c(c2)C2C=CCC2C(c2ccc(C(=O)O)cc2)N3)c1 (configuration not stated) | ? | 10µM* | 14% | 9
CCS(=O)(=O)c1nc(S(=O)(=O)c2ccc(Cl)cc2)c(N2CCC(O)CC2)s1 | 5% | -1% | 1% | nt
Cc1cccc(NC2=Nc3ccccc3N3C2=Nc2c(c(C)nn2-c2ccccc2)C3c2ccc(O)c(O)c2)c1 (configuration not stated) | ? | 3.5µM* | 3% | 3
COc1ccc(N=C2SC(CC(=O)Nc3ccc(F)cc3)C(=O)N2Cc2ccco2)cc1 (configuration not stated) | 12% | 8% | -2% | nt
O=C(NC(=S)NCc1cccnc1)c1ccccc1 | 21% | 9% | 6% | nt
COC(=O)[C@H]1C[C@@H]1[C@H](NC(=O)[C@H]1C[C@@H]1[C@H](NC(=O)OCc1ccccc1)c1ccccc1)c1ccccc1 | 6% | 10µM* | 1% | -5
CC1=NN(c2cccc(C(=O)O)c2)C(=O)/C1=C\C=C\c1ccco1 | 0% | 8% | 9% | nt

Screens as filed in PubChem.
